# Source: PubChem BioAssay (National Center for Advancing Translational Sciences (NCATS))
# FLuc counter: inhibits or activates purified firefly luciferase, miR-21 counter-screen | AID 588342 | P08659 | 6.9% of 360,000 active | purified FLuc, Km substrates, luminescence inhibition | Potency, µM (doses to about 57.5 µM), most hits filed as inhibitors; note: nearly all actives have a fitted effect of over 55% in size
# Target sequence (P08659 whole entry, looked up): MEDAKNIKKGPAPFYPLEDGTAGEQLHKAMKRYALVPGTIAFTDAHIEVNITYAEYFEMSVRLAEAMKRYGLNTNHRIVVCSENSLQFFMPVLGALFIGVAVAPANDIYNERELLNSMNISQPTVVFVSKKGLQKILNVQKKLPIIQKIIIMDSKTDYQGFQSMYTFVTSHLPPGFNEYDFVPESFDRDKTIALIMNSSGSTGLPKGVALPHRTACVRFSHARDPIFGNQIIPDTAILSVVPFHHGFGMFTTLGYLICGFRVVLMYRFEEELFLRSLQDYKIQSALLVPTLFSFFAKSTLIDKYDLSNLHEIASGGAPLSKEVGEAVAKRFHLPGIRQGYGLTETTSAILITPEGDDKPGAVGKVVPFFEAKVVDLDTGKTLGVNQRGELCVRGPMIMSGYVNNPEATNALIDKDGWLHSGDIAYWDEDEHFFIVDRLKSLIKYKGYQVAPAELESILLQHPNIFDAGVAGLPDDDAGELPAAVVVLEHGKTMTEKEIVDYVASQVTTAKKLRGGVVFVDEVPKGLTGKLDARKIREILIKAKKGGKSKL
#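 Purified P. pyralis luciferase (10nM final) with 10uM D-luciferin and 10uM ATP (Km levels) in 50mM Tris acetate pH 7.5, 10mM Mg acetate, 0.01% Tween-20, 0.05% BSA; qHTS 6-point titration, ~60 µM downward; luminescence read.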
# Luc counter: Kinase-Glo luciferase inhibition (counter-screen); Q27757; Potency, µM (doses to about 38.3 µM), most hits filed as inhibitors; Kinase-Glo luciferase, ATP luminescence, 8 min; 0.28% of 200,000 active; note: nearly all actives have a fitted effect of over 60% in size
#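 Substrate mix (final 50 mM imidazole pH 7.2, 50 mM KCl, 7 mM MgCl2, 10 uM ATP, 0.01% Tween 20, 0.05% BSA) plus pin-tool compound, then Kinase-Glo detection mix; 8 min ambient, luminescence read.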
# NPC1 prom act: NPC1 promoter activation; Huh7 NPC1 promoter luciferase reporter, 24 h; Potency, µM (top dose mostly 9.22 µM), actives largely listed as activators; 2.4% of 320,000 active; note: nearly all actives have a fitted effect of over 60% in size
#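 Luciferase expression driven by the NPC1 promoter was measured in stably transfected Huh7 cells after a 24 h compound incubation, using a luciferase reagent and a luminescence read.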
# Rab9 prom act: activators of Rab9 promoter; 2.8% of 320,000 active; Huh7 Rab9 promoter-luciferase reporter, luminescence, 24 h; Potency, µM (top dose mostly 9.22 µM), hits mostly activators; note: nearly all actives have a fitted effect of over 60% in size
#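 Huh7 cells stably carrying Rab9 promoter–luciferase reporter, plated 1500 cells/well, compound added after 2 h and incubated 24 h at 37 °C; luciferase luminescence then read after 10 min with detection reagent.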
# SMN2 splice up: enhancers of SMN2 splice variant expression; HEK293 SMN2-luciferase splicing reporter, luminescence, 30-36 h; Potency, µM (series often up to 46.1 µM), actives largely listed as activators; 2.8% of 210,000 active; AID 1458; note: nearly all actives have a fitted effect of over 55% in size
#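 HEK293 cells carry an SMN2 minigene-luciferase reporter in which exon 7 inclusion puts luciferase in frame. Cells were seeded at 2000 cells/well, attached for 10-12 hours, then exposed to compounds for 30-36 hours at 37C before ONE-Glo luminescence.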
# ELG1 genotox: induces genotoxicity in HEK293T cells with luciferase-tagged ELG1. HEK293T ELG1-luciferase reporter, luminescence, 16 h. Potency, µM (titrated, usually from 46 µM), actives largely listed as activators. 1.3% of 330,000 active. AID 504466; note: nearly all actives have a fitted effect of over 60% in size
#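 Screening used a luciferase reporter fused to human ELG1 in HEK293T cells. Luminescence was read on a CCD plate imager after 16 hr exposure and 30 min ONE-Glo incubation.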
# Numbers stand for hits; - = inactive; ? = inconclusive; . = no result shown. A selection: hits, their analogues and other compounds. The true share with any hit is near 7.5%. Calls come from the whole dose curve; as a rule, active = well fitted curve in the direction sought with a large enough effect; inconclusive = small, poorly fitted or top-dose-only effect, or another doubt; inactive = no such curve, though single readings can be large; an effect the other way counts as inactive or inconclusive.
SMILES,FLuc counter,Luc counter,NPC1 prom act,Rab9 prom act,SMN2 splice up,ELG1 genotox
O=Nc1c2cc(-c3ccccc3)[nH]nc-2c2ccccc12,0.426µM,2.24µM,3.16µM,?,0.501µM,?
Cc1ccc(S(=O)(=O)N2CCOCC2)cc1NC(=O)COC(=O)Cn1c(C)csc1=O,-,.,-,-,.,-
O=S(=O)(c1ccc(-c2nc3ccccc3s2)cc1)N1CCCC1,-,-,?,2.8µM,-,?
Cc1ccc(SCc2cn3c(C)csc3n2)cc1,2.1µM,-,0.63µM,0.63µM,8.9µM,1.6µM
O=C(NNC(=S)Nc1ccccc1)NNC(=S)Nc1ccccc1,-,-,-,-,-,-
COc1cc(OC)c(-c2nc3cnccc3n2C)cc1OC,-,-,-,-,?,-
Oc1ccccc1-c1nc(/C=C/c2ccccc2Cl)no1,0.19µM,.,.,.,-,.
O=C(O)c1cc(NC(=O)c2ccc3c(c2)C(=O)N(Cc2cccnc2)C3=O)cc(C(=O)O)c1,-,.,-,-,.,-
Cn1c(SCC(=O)N2CCOCC2)ncc(C(=O)Nc2ccccc2)c1=O,-,.,.,.,.,.
O=C(O)c1ccc2oc(SCC(=O)N3CCCCC3)nc2c1,16.9µM,-,3.55µM,2.51µM,12.6µM,?
CC(c1ccccn1)N(C)C(=O)c1ccc2nc(Cc3ccccc3F)oc2c1 (stereo not given),6.75µM,.,?,2.82µM,.,13µM
COc1ccc(C(=O)Nc2ccc(-c3n[nH]c(=S)o3)cc2)cc1,3µM,.,-,?,.,?
CNC(=S)N/N=C/c1cccc(OCc2ccccc2F)c1,4.8µM,-,-,-,-,?
Cc1ccc(C)c(OCC(O)CN2CCC(Cc3ccccc3)CC2)c1 (stereo not given),-,.,-,-,.,-
CCC1CSC(=Nc2ccc(C)cc2)N1C(=O)CN1C(=O)NC2(CCCC2)C1=O (stereo not given),16.9µM,.,0.562µM,0.794µM,.,2.59µM
Cc1cccc2nc(=S)n(C(=O)c3ccco3)n12,1.1µM,3.2µM,?,1.3µM,-,?
O=C(NCCC(=O)N(CCc1ccccc1)Cc1ccccc1)c1ccc([N+](=O)[O-])cc1,-,.,-,-,.,-
Cc1csc(N/N=C/c2ccccn2)n1,2.1µM,?,-,0.45µM,3.5µM,12µM
CCOC(=O)C1CCCN(C/C(O)=C(\C#N)c2nc(-c3ccc(Cl)cc3)cs2)C1 (stereo not given),-,-,-,-,-,-
Cc1ccc(Sc2cnc3ccccc3n2)cc1,6.7µM,-,?,3.5µM,?,2.6µM
CCc1c(C)sc(NC(=O)c2cc(C(C)C)on2)c1C#N,?,-,-,-,-,-
CCOc1ccc(-c2nnc(N)o2)cc1,?,-,-,-,-,-
CS(=O)(=O)c1ccc2nc(NC(=O)c3ccccc3Cl)sc2c1,17µM,.,-,-,.,-
CCOc1cccc(C(=O)Nc2cc(-c3ccc(C)cc3)no2)c1,-,.,.,.,-,.
CC(C)CC(=O)Nc1ccc(C(=O)COC(=O)C2CCC2)cc1,8.49µM,.,-,-,.,-
SMILES,FLuc counter,Luc counter,NPC1 prom act,Rab9 prom act,SMN2 splice up,ELG1 genotox
COc1ccc(CN2C(=O)CS/C2=N/N=C/c2cccs2)cc1,16.9µM,.,-,-,.,-
N#Cc1c(-n2ncnc2-c2ccccc2Cl)sc2c1CCCCC2,1.9µM,.,.,.,-,.
COc1ccc(/C=N/Nc2cc(C)nc(N)n2)cc1,19µM,-,-,-,?,-
COc1ccccc1NCC(=O)N/N=C/C=C/c1ccccc1,27µM,-,-,-,-,-
O=C(O)C=C1CCN(c2ncc(C(F)(F)F)cc2Cl)CC1,19µM,-,?,?,-,-
O=C(Cc1ccccc1[N+](=O)[O-])OCN1C(=O)c2ccccc2C1=O,9.53µM,.,-,-,.,-
COc1ccc(CNc2ccc3c(c2)ncn3C)cc1OC,-,.,-,-,.,-
Cc1oc(-c2ccccc2F)nc1CSCC(=O)NCc1ccccc1,-,.,.,.,-,.
O=c1c2ccccc2nc(/C=C/c2ccc3c(c2)OCO3)n1CCCO,?,-,-,-,-,-
Cc1c(NC(=O)c2cn3ccccc3n2)cccc1-n1cnnn1,?,.,-,-,.,-
CCOc1ccc(-c2nnc(-c3ccc(OC)cc3)o2)cc1,?,-,-,-,-,-
CCCn1c(COc2ccccc2OC)nc2ccccc21,?,.,-,-,.,-
O=C(NNC(=S)Nc1ccc(F)cc1)c1cccc([N+](=O)[O-])c1,-,.,-,-,.,-
CC(=O)Nc1nnc(SCc2cc(=O)c3cccc(Cl)c3[nH]2)s1,-,.,.,.,.,.
O=C(/C=C/c1ccco1)Nc1nc(-c2ccccn2)cs1,21.3µM,-,?,?,?,-
COc1ccc(-c2ccc(SCC(=O)Nc3cccc(C(C)=O)c3)nn2)cc1OC,6.01µM,-,-,-,.,-
CC(C)(O)C#Cc1ccc(C(=O)NC2CCCCC2)s1,?,-,-,?,?,?
Cc1ccc(-c2cnc(-c3ccccc3C(=O)O)o2)cc1,13.5µM,.,?,?,.,?
COc1ccc2[nH]c(C(=O)N3CCN(Cc4ccccc4)CC3)cc2c1OC,15µM,.,-,-,.,-
COc1ccc(Nc2cc(C(=O)NC3CCCC3)c3ccccc3n2)c(OC)c1,?,.,-,-,-,-
CC(C)(C)c1ccc(C(=O)Nc2ccc(-c3nc4ccccc4o3)c(O)c2)cc1,-,.,.,.,-,.
CC(C)(C)C(=O)COC(=O)c1cccc(NC(=O)c2ccco2)c1,?,-,-,-,?,-
Oc1ccc(N=Nc2ccc3c(c2)OCO3)c2ccccc12,7.6µM,.,?,3.2µM,.,5.2µM
COc1cc(/C=N/NC(=O)C2COc3ccccc3O2)ccc1O (stereo not given),?,.,-,-,.,-
Cc1[nH]c2ccccc2c1C(=O)CSC(=S)N(C)C1CCCCC1,15µM,-,-,-,-,-
SMILES,FLuc counter,Luc counter,NPC1 prom act,Rab9 prom act,SMN2 splice up,ELG1 genotox
O=C(O)c1ccc(CNC(=O)c2ccc3c(c2)OCCO3)cc1,?,.,-,-,.,-
Cc1ccsc1/C=N/Nc1ncnc2nc[nH]c12,19µM,?,2.5µM,3.5µM,11µM,15µM
CCCCn1c2ccccc2c2nnc(SCC(=O)Nc3ccc(NC(C)=O)cc3)nc21,-,.,.,.,-,.
CCOC(=O)c1csc(-c2ccc3c(c2)CCO3)n1,4.8µM,.,3.5µM,2.2µM,.,?
COC(=O)c1ccc(C(=O)Nc2ccc3nc(-c4ccncc4)[nH]c3c2)cc1,-,.,-,-,.,-
COc1ccccc1-c1cc(C(=O)NCc2ccc(F)cc2)no1,?,-,-,-,-,-
